Values joined by “and” are separate entries in the source; they are usually repeats but may differ in a detail not shown here. Identical values can stand only once. The campaign covered roughly 5,500 compounds. About 2,000 (36%) were called active. Another 18% or so got no clear call; they are omitted. Cut-off read from the data, not from the text of the source: active = normalized growth mostly below about 0.91 (no sharp cut-off); inconclusive = no clear call, values can overlap the other calls; inactive = mostly above about 0.92. This is one part of the list. Where a SMILES comes first, the peptide text is derived from it. Side-chain parts run from the residue outwards. [ ]: non-standard residue; d: D form. The star is where a group is joined. X1 = CCC(C)C(N)C1=NC(C(=O)*)CS1; Orn = NCCC[CH](N)C(=O)O
Experiment: chemical genetic growth profiling, strain panel (AID 1159580);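 note: tested at 20 µM; growth read once vehicle control cultures reached saturation at 30 °C; 1 = growth at the plate median or of vehicle wells; lower values mean less growth of the strain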
Conditions: S. cerevisiae deletion strains, growth OD

Measured: normalized growth

CCC(C)C(N)C1=NC(C(=O)NC(CC(C)C)C(=O)NC(CCC(=O)O)C(=O)NC(C(=O)NCCCCC2NC(=O)C(CC(N)=O)NC(=O)C(CC(=O)O)NC(=O)C(Cc3cnc[nH]3)NC(=O)C(Cc3ccccc3)NC(=O)C(C(C)CC)NC(=O)C(CCCN)NC2=O)C(C)CC)CS1 (stereo not drawn) (cyclo(DNK([Ile-Glu-Leu-X1])[Orn]IFH); configuration not given here)
inactive: locus YAL013W, strain DEP1, hits give low values 1.01 | locus YAL021C, strain ccr4, hits give low values 0.992 | locus YAL026C, strain drs2, hits give low values 0.929 | locus YAL030W, strain snc1, hits give low values 0.997 | locus YBL061C, strain skt5, hits give low values 1 | locus YBR009C, strain hhf1, hits give low values 0.952 | locus YBR021W, strain FUR4, hits give low values 1.01 | locus YBR023C, strain chs3, hits give low values 1.02 | locus YBR171W, strain sec66, hits give low values 1 | locus YBR229C, strain ROT2, hits give low values 0.991 | locus YBR231C, strain swc5, hits give low values 0.999 | locus YBR279W, strain paf1, hits give low values 1.01 | locus YCL011C, strain gbp2, hits give low values 0.968 | locus YCL016C, strain dcc1, hits give low values 0.981 | locus YCL029C, strain bik1, hits give low values 1.01 | locus YCL061C, strain MRC1, hits give low values 0.993 | locus YCL069W, strain vba3, hits give low values 1 | locus YCR088W, strain abp1, hits give low values 1.01 | locus YDL005C, strain med2, hits give low values 0.999 | locus YDL035C, strain GPR1, hits give low values 0.998 | locus YDL040C, strain nat1, hits give low values 1.01 | locus YDL074C, strain BRE1, hits give low values 1.04 | locus YDL101C, strain DUN1, hits give low values 1 | locus YDL185W, strain tfp1, hits give low values 1.04 | locus YDL192W, strain arf1, hits give low values 1 | locus YDR001C, strain nth1, hits give low values 0.987 | locus YDR069C, strain doa4, hits give low values 1.02 | locus YDR101C, strain arx1, hits give low values 1.02 | locus YDR137W, strain rgp1, hits give low values 0.992 | locus YDR150W, strain NUM1, hits give low values 1 | locus YDR159W, strain sac3, hits give low values 0.996 | locus YDR162C, strain NBP2, hits give low values 0.976 | locus YDR195W, strain ref2 0.976 | locus YDR297W, strain sur2, hits give low values 1.01 | locus YDR318W, strain mcm21, hits give low values 0.989 | locus YDR334W, strain swr1, hits give low values 1.01 | locus YDR335W, strain msn5, hits give low values 1.01 | locus YDR388W, hits give low values 1.01 | locus YDR392W, strain spt3, hits give low values 0.94 | locus YDR502C, strain sam2, hits give low values 1.01 | locus YEL003W, strain gim4, hits give low values 1.01 | locus YEL037C, strain rad23, hits give low values 1.01 | locus YEL061C, strain CIN8 (second series), hits give low values 1.01 | locus YEL061C, strain CIN8, hits give low values 0.998 | locus YER015W, strain faa2, hits give low values 1.01 | locus YER016W, strain bim1, hits give low values 1 | locus YER110C, hits give low values 1 | locus YER111C, strain swi4, hits give low values 1.01 | locus YER155C, strain BEM2 (second series), hits give low values 1.01 | locus YER155C, strain BEM2, hits give low values 0.992 | locus YER167W, strain BCK2, hits give low values 1.01 | locus YFR010W, strain ubp6, hits give low values 1.03 | locus YGL078C, strain dbp3, hits give low values 1.01 | locus YGL086W, strain mad1, hits give low values 1.05 | locus YGL167C, strain pmr1, hits give low values 1.02 | locus YGL173C, strain kem1, hits give low values 1 | locus YGL227W, strain vid30, hits give low values 1 | locus YGL240W, strain doc1, hits give low values 1.03 | locus YGL248W, strain PDE1, hits give low values 1 | locus YGL253W, strain hxk2, hits give low values 0.993 | locus YGR135W, strain pre9, hits give low values 1.01 | locus YGR252W, strain gcn5, hits give low values 0.924 | locus YHR013C, strain ard1, hits give low values 0.991 | locus YHR027C, strain rpn1, hits give low values 1.01 | locus YHR030C, strain SLT2, hits give low values 1 and 1.02 | locus YHR079C, strain IRE1 (second series), hits give low values 1 | locus YHR079C, strain IRE1, hits give low values 1.05 | locus YHR094C, strain hxt1, hits give low values 0.993 | locus YHR129C, strain ARP1, hits give low values 0.994 | locus YHR142W, strain chs7, hits give low values 1.04 | locus YHR200W, strain rpn10, hits give low values 0.984 | locus YIL066C, strain RNR3, hits give low values 1 | locus YIL073C, strain SPO22, hits give low values 1.19 | locus YIL125W, strain kgd1, hits give low values 1.01 | locus YIR030C, strain dcg1, hits give low values 0.993 | locus YJL092W, strain hpr5, hits give low values 1 | locus YJL095W, strain BCK1 (second series), hits give low values 1.01 | locus YJL095W, strain BCK1, hits give low values 0.999 and 1.04 | locus YJL115W, strain asf1, hits give low values 0.989 | locus YJL129C, strain trk1, hits give low values 1.02 | locus YJL134W, strain LCB3, hits give low values 1 | locus YJL154C, strain vps35, hits give low values 1 | locus YJL164C, strain tpk1, hits give low values 0.972 | locus YJL166W, strain qcr8, hits give low values 1.01 | locus YJL168C, strain set2, hits give low values 1.01 | locus YJL187C, strain SWE1 (second series), hits give low values 0.997 | locus YJL187C, strain SWE1, hits give low values 1 | locus YJR043C, strain POL32, hits give low values 0.996 | locus YJR066W, strain TOR1, hits give low values 0.969
